Bioassay records (PubChem BioAssay)
MARV entry inh – qHTS for inhibitors of binding or entry into cells for Marburg Virus. Marburg virus pseudotyped entry inhibition, cell reporter. Potency, µM (doses to about 37.8 µM), actives largely listed as inhibitors. 300,000 compounds, 1.8% hits. AID 540276, 2011; calls by dose curve; tested in HEK293 cells
Lassa entry inh – qHTS for Inhibitors of binding or entry into cells for Lassa Virus. Lassa virus pseudotype entry inhibition, cell reporter. Potency, µM (highest dose often 37.9 µM), actives largely listed as inhibitors. 300,000 compounds, 1.2% hits; calls by dose curve; tested in HEK293 cells; note: nearly all actives have a fitted effect of over 50% in size
Pf growth 96h – Primary qHTS for delayed death inhibitors of the malarial parasite plastid, 96 hour incubation; Potency, µM (top dose mostly 28.7 µM), most hits filed as inhibitors; 320,000 compounds, 6.9% hits; AID 504834, 2011; P. falciparum luciferase reporter growth, 96 h
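Delayed-death screen, second-generation endpoint: infected erythrocytes, 2% hematocrit, 0.05% parasitemia final; 96 hours at 37 C, 5% CO2; luciferase detection reagent; luminescence decrease equals reduced growth.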
Cycloheximide cs – Cycloheximide Counterscreen for Small Molecule Inhibitors of Shiga Toxin; 300,000 compounds, 12% hits; max response, %; cell reporter, cycloheximide protein synthesis inhibition counterscreen; in the data active = max response mostly above about 13%, no sharp cut-off; inactive = mostly below about 14%; note: read at 38.3 µM for the half of the compounds with a filed dose
Shiga inhibitor – A qHTS for Small Molecule Inhibitors of Shiga Toxin; Vero cells, Shiga toxin protein synthesis inhibition reporter; inhibition, % at 38.7 µM; 290,000 compounds, 9.2% hits; in the data active = inhibition mostly above about 28%, no sharp cut-off; inactive = mostly below about 43%
Pf growth 48h – Primary qHTS for delayed death inhibitors of the malarial parasite plastid, 48 hour incubation; P. falciparum luciferase growth in erythrocytes, 48 h; Potency, µM (top dose mostly 28.7 µM), usual class: inhibitors; 310,000 compounds, 5.9% hits; AID 504832, 2011
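Parasite viability was followed by luminescence of a genomically integrated firefly luciferase. Cultures held 0.1% parasitemia at 2% hematocrit (final), incubated under 5% CO2 at 37 C.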
Hits are given with their value; - = inactive; ? = inconclusive; . = not tested or not shown. Shown are actives, neighbours in structure and some others; about 19% of the full set was active somewhere. Unless noted, calls come from the whole dose curve; as a rule, active = well fitted inhibition curve with a large enough effect; inconclusive = small, poorly fitted or top-dose-only effect, or another doubt; inactive = no such curve, though single readings can be large or run the other way.

SMILES	MARV entry inh	Lassa entry inh	Pf growth 96h	Cycloheximide cs	Shiga inhibitor	Pf growth 48h
COc1cc(/C=N/NC(=Nc2ccc(C)cc2)c2nc3ccccc3s2)ccc1O	?	13µM	.	42.0	99.6	-
COc1cc(/C=N/Nc2nn3cnnc3c3ccccc23)ccc1O	-	?	?	-	-	?
C=CCn1c(SCC(N)=O)nc2scc(-c3ccc(C)o3)c2c1=O	-	-	-	45	85	-
c1ccc(-c2nc(NCCCN3CCOCC3)c3ccccc3n2)cc1	-	-	.	-	-	?
Cc1sc2ccccc2[n+]1CCC(C)S(=O)(=O)[O-] (stereo not drawn)	-	-	?	-	-	-
CC1=Nc2ccccc2/C1=C/c1c(O)[nH]c(=O)[nH]c1=O	.	.	2.1µM	-	-	-
CCN(CC)CCCn1c(C)cc2c(c1=O)[C@@H](c1cccc(Cl)c1)C(C#N)=C(N)O2	11µM	.	.	.	.	.
O=C(NCc1ccccn1)c1ccc(N2CCCC2)c([N+](=O)[O-])c1	-	-	-	-	-	-
BrC(/C=N/Nc1nc(N2CCOCC2)nc(N2CCOCC2)n1)=C/c1ccccc1	?	-	-	-	-	12µM
NC(=O)C1CCN(C(=O)c2ccc3c(=O)n(Cc4ccco4)c(SCc4ccc([N+](=O)[O-])cc4)nc3c2)CC1	.	.	?	-	-	12µM
Cc1ccc2c(c1)c(N=NC(N)=S)c(O)n2Cc1ccccc1	?	-	?	-	-	-
C=CCN1CC[C@@]2(C)c3cc(O)ccc3CC1[C@@H]2C	?	.	?	-	-	?
COCc1cc(C)nc(SCC(=O)Nc2cccc3cccnc23)c1C#N	-	-	12µM	-	-	-
O=C(N/C(=C\c1cccc([N+](=O)[O-])c1)C(=O)N(CCO)CCO)c1ccco1	-	-	-	-	-	-
COCCOC1CCN(C(=O)C2CCC(=O)N(CCc3cccc(F)c3)C2)CC1 (stereo not drawn)	-	-	?	-	-	-
COc1ccc(NC(=O)/C=C/c2ccc3c(c2)OCO3)cc1	.	.	-	48	78	-
O=S(=O)(NC1CCCCC1)c1ccc(Cl)nc1	?	-	-	-	-	-
CC(=O)N1CCN(C(=O)CC2OC(=O)c3ccccc32)CC1 (stereo not drawn)	-	-	?	-	-	?
CCOC(=O)c1c(C)nc2sc3c(=O)n(-c4ccc(C(C)=O)cc4)nnc3c2c1-c1ccc(OC)cc1	?	?	-	-	-	?
CC(=O)N/N=C/c1ccc([N+](=O)[O-])o1	.	.	12µM	.	.	?
Cc1ccc(Cc2c(C)nc3nc(SCC(=O)NCCCN4CCOCC4)nn3c2C)cc1	8.9µM	-	?	-	-	-
Cc1ccc(OCCc2csc(N)n2)cc1	-	?	-	34	54	-
COc1ccc(-c2csc(Nc3cccc(C)n3)n2)cc1	?	?	?	38	71	-
COc1ccc(CCC(=O)Nc2nnc(C(C)(C)C)s2)cc1	.	.	?	-	-	-
Cc1ccc(CNC(=O)c2oc3ccc(S(=O)(=O)N4CCOCC4)cc3c2C)cc1	?	?	.	-	-	?
SMILES	MARV entry inh	Lassa entry inh	Pf growth 96h	Cycloheximide cs	Shiga inhibitor	Pf growth 48h
Cc1ccsc1/C=N/NC(=O)c1c[nH]c2ccccc12	-	-	-	60	106	-
COc1ccc(CCC(C(O)C(F)(F)F)S(=O)c2ccccc2)cc1 (stereo not drawn)	-	-	2.1µM	-	-	?
O=C(NC(O)C(=O)c1ccccc1)c1ccccn1 (stereo not drawn)	-	-	-	25.8	38.4	-
COC(=O)c1c(-c2cccnc2)csc1NC(=O)c1ccc2c(c1)OCO2	-	?	?	37	70	-
Cc1cc(C(=O)NN)n[nH]1	?	?	-	20.1	60.9	-
O=C(Nc1nncs1)C1COc2ccccc2O1 (stereo not drawn)	?	-	-	14	50	-
c1cncc(-c2cn(C[C@H]3CC[C@@H]([C@@H]4CC[C@H](Cn5cc(-c6cccnc6)nn5)O4)O3)nn2)c1	.	.	-	-	-	-
NNC(=O)c1sccc1OCc1cccc(C(F)(F)F)c1	?	-	?	-	-	?
CSc1ccccc1OCc1cc(C(=O)N(Cc2nccn2C)C(C)C)no1	-	-	-	28.5	-	-
Cc1ccc2nc(C)cc(N/N=C/c3cccnc3)c2c1	-	-	-	-	-	-
COC(=O)c1nnc(-c2ccccc2)nc1OC	-	-	-	-	-	-
Cc1ccc(NC(=O)c2cc([N+](=O)[O-])ccc2N2CCOCC2)cc1C	7.1µM	-	?	-	-	-
CCc1ccc(CNC(=O)Cc2ccc(NC(=O)C3=C(C)OCCS3)cc2)cc1	?	?	12µM	36	57	-
Cc1cccc(NC(=O)c2cc(S(=O)(=O)NCCc3ccccc3)ccc2F)c1C	.	-	.	.	.	.
CC(C)C[C@H](N)c1nnc(S(=O)(=O)Cc2ccc(F)cc2)o1	?	?	?	42	-	-
O=C(CCCn1c(SCC(=O)Nc2ccccc2Cl)nc2ccccc2c1=O)NCC1CCCO1 (stereo not drawn)	-	-	-	-	-	?
CC(C)c1ccc(NC(=O)CCS(=O)(=O)c2cccc3nonc23)cc1	?	-	-	-	-	-
O=C(Nc1ccc2c(c1)OCCO2)c1cc(-c2ccccc2)nc2ccccc12	?	-	?	-	-	?
CC(=O)Nc1ccc(SCCN2CCN(C)CCC2=O)cc1	.	.	.	-	-	.
CC(=O)N1CCN(c2ccc(N=Cc3c(O)n(Cc4ccccc4)c(=O)[nH]c3=O)cc2)CC1	-	-	-	-	-	-
C[C@]12CCC3C(C[C@@H](O)[C@H]4C[C@@H](O)CC[C@]34C)C1CC[C@@H]2O (stereo partly drawn)	?	-	.	.	.	.
COc1ccc(CCNC(=O)C(C)c2ccc([N+](=O)[O-])cc2)cc1 (stereo not drawn)	?	-	8.3µM	-	-	-
CSc1nc(-c2ccccc2)nn1S(=O)(=O)c1ccc(Cl)cc1	-	-	.	-	-	-
C=CCN1C(c2cccc(C(F)(F)F)c2)=CS/C1=C(/C#N)c1nnc(N2CCOCC2)n1-c1ccccc1	-	?	12µM	-	-	10µM
Cc1cc(C)nc(SCC(=O)c2ccc(O)cc2O)n1	.	.	-	-	-	.
SMILES	MARV entry inh	Lassa entry inh	Pf growth 96h	Cycloheximide cs	Shiga inhibitor	Pf growth 48h
Clc1ccc(C2=NOC(c3nnc(-c4ccccc4)o3)C2)cc1 (stereo not drawn)	.	.	-	-	-	-
Cc1cc(N2C(=O)C(O)=C(C(=O)c3cc4ccccc4o3)C2c2ccc(OC(C)C)cc2)no1 (stereo not drawn)	.	.	?	-	-	?
CCN(c1ccccc1)S(=O)(=O)c1ccc(OC)c(NC(=O)c2cc(F)c(F)c(F)c2F)c1	-	-	.	.	.	.
O=[N+]([O-])c1c(NCCO)cc(N2CCN(Cc3ccc4c(c3)OCO4)CC2)c2nonc12	?	?	-	-	-	?
CC(=O)Nc1ccc(Nc2ncnc3c2cnn3-c2ccccc2)cc1	?	?	-	41	50	-
CCc1ccc(-n2nnc(-c3nc(-c4ccc(C)cc4)no3)c2N)cc1	.	-	.	.	.	.
COc1ccc(C2CC(=O)c3cc(OC)c(OC)cc32)cc1OC (stereo not drawn)	-	?	-	-	-	-
Clc1ccc(-c2cc(-c3ccccc3)on2)cc1	.	.	-	.	.	-
O=C(NC(=S)Nc1cccc(Cl)c1N1CCCCC1)c1ccc2c(c1)OCCO2	?	?	?	20	-	?
COCCCNC(=O)C1CCN(C(=O)c2oc3cc4sc(N(C)C)nc4cc3c2C)CC1	.	.	?	36	60	-
